From PubChem BioAssay (NCI)
The panel holds about 83,000 compounds, 20% with a hit somewhere; the sample as a whole holds those more often.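 Single-concentration screen, 48 h exposure, 96-well plates. Endpoint: percent growth. Below 10 = active.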 The source made the active and inactive calls.

Tests used:
Test in all cases: NCI-60 one-dose screen, 48 h (100 = growth as untreated, 0 = no growth, -100 = all killed)
Conditions in all cases: 10 µM unless noted
SR leukemia = system: SR leukemia
RPMI-8226 leukemia = system: RPMI-8226 leukemia
OVCAR-8 ovarian = system: OVCAR-8 ovarian
OVCAR-5 ovarian = system: OVCAR-5 ovarian
OVCAR-4 ovarian = system: OVCAR-4 ovarian
SK-OV-3 ovarian = system: SK-OV-3 ovarian
IGROV1 ovarian = system: IGROV1 ovarian
OVCAR-3 ovarian = system: OVCAR-3 ovarian
HS 578T breast = system: HS 578T breast
NCI/ADR-RES ovarian = system: NCI/ADR-RES ovarian

Measured: growth

CS(=O)(=O)Nc1cc(-c2ccc3ncnc(Nc4c(Cl)ccc5c4OCO5)c3c2)cnc1Cl
active: SR leukemia -8.28% | RPMI-8226 leukemia -19.7% | OVCAR-8 ovarian 8.87% | OVCAR-5 ovarian -28.6% | OVCAR-4 ovarian 8.29% | SK-OV-3 ovarian -10.2% | IGROV1 ovarian -53.5% | OVCAR-3 ovarian -64.5% | HS 578T breast -16.2% | NCI/ADR-RES ovarian 3.66%

Cc1ccccc1NC(=O)c1sc2nc(C)c(C(=O)/C=C/c3ccccc3)cc2c1N
inactive: SR leukemia 24.4% | OVCAR-5 ovarian 20.8% | OVCAR-4 ovarian 51.3% | SK-OV-3 ovarian 82% | IGROV1 ovarian 10.3%
active: RPMI-8226 leukemia -24.7% | OVCAR-8 ovarian 6.75% | OVCAR-3 ovarian -5.72% | HS 578T breast 10% | NCI/ADR-RES ovarian 1.11%

CC(=O)Cc1nsc(NC(=O)c2cc(-c3cc(Cl)cc(Cl)c3)oc2C)n1
inactive: SR leukemia 98.3% | RPMI-8226 leukemia 93.5% | OVCAR-8 ovarian 97.8% | OVCAR-5 ovarian 104% | OVCAR-4 ovarian 104% | SK-OV-3 ovarian 99.2% | IGROV1 ovarian 102% | OVCAR-3 ovarian 106% | HS 578T breast 102% | NCI/ADR-RES ovarian 103%

CSc1nnc(-c2cnn3c2NC(c2ccccc2)C3)n1-c1ccc(C(F)(F)F)cc1 (stereo not given)
inactive: SR leukemia 17.2% | RPMI-8226 leukemia 56.9% | OVCAR-8 ovarian 79.4% | OVCAR-5 ovarian 84.7% | OVCAR-4 ovarian 59.1% | SK-OV-3 ovarian 69.4% | IGROV1 ovarian 69.8% | OVCAR-3 ovarian 37.6% | HS 578T breast 64.7% | NCI/ADR-RES ovarian 56%

CN(CCn1sc(=O)n(Cc2ccccc2)c1=O)Cc1ccc2c(Cl)cc(Cl)c(O)c2n1
inactive: SR leukemia 39.2% | RPMI-8226 leukemia 45% | OVCAR-8 ovarian 32.7% | OVCAR-5 ovarian 61.4% | OVCAR-4 ovarian 59.3% | SK-OV-3 ovarian 65.4% | IGROV1 ovarian 37.3% | OVCAR-3 ovarian 18.9% | HS 578T breast 68.1%
active: NCI/ADR-RES ovarian 6.83%

COc1ccc(C(=S)N2CCN(c3ccccc3Cl)CC2)cc1OC
inactive: SR leukemia 39.9% | RPMI-8226 leukemia 117% | OVCAR-8 ovarian 105% | OVCAR-5 ovarian 95.2% | OVCAR-4 ovarian 99.9% | SK-OV-3 ovarian 120% | IGROV1 ovarian 105% | OVCAR-3 ovarian 104% | HS 578T breast 99.4% | NCI/ADR-RES ovarian 108%

COC(=O)c1cc(-c2ccc(OC)cc2)[nH]c1N/N=C/c1c(Cl)cccc1Cl
inactive: RPMI-8226 leukemia 10.9% | OVCAR-8 ovarian 14.5% | OVCAR-5 ovarian 44.3% | OVCAR-4 ovarian 40.6% | SK-OV-3 ovarian 18.8% | IGROV1 ovarian 29% | NCI/ADR-RES ovarian 20%
active: SR leukemia -16.4% | OVCAR-3 ovarian -72.4% | HS 578T breast 0.353%

COc1ccccc1Nc1nc2c(s1)C1=CC[C@H]3[C@@H]4CC[C@H]([C@H](C)CCCC(C)C)[C@@]4(C)CC[C@@H]3[C@@]1(C)CC2
inactive: SR leukemia 108% | RPMI-8226 leukemia 111% | OVCAR-8 ovarian 103% | OVCAR-5 ovarian 106% | OVCAR-4 ovarian 99.8% | SK-OV-3 ovarian 101% | IGROV1 ovarian 99.2% | OVCAR-3 ovarian 103% | HS 578T breast 105% | NCI/ADR-RES ovarian 96.1%

CC(C)NC1CCC(Nc2ccnc3cc(Cl)ccc23)CC1 (stereo not given)
inactive: SR leukemia 84% | RPMI-8226 leukemia 76% | OVCAR-8 ovarian 91.7% | OVCAR-5 ovarian 104% | OVCAR-4 ovarian 79.5% | SK-OV-3 ovarian 93% | IGROV1 ovarian 109% | OVCAR-3 ovarian 109% | HS 578T breast 96.6% | NCI/ADR-RES ovarian 108%

COC(=O)CCC(=O)C(=O)OC
inactive: OVCAR-8 ovarian 31.8% [10 mM] | OVCAR-5 ovarian 23.6% [10 mM] | OVCAR-4 ovarian 47.8% [10 mM] | HS 578T breast 25.2% [10 mM] | NCI/ADR-RES ovarian 33.1% [10 mM]
active: SR leukemia -26.4% [10 mM] | RPMI-8226 leukemia -8.65% [10 mM] | SK-OV-3 ovarian 3.77% [10 mM] | IGROV1 ovarian 9.89% [10 mM] | OVCAR-3 ovarian 5.88% [10 mM]

CCc1ccc(Oc2cn[nH]c2-c2ccc(OCCc3ccc(F)cc3)cc2O)cc1
inactive: SR leukemia 101% | RPMI-8226 leukemia 81% | OVCAR-8 ovarian 101% | OVCAR-5 ovarian 90.6% | OVCAR-4 ovarian 89.5% | SK-OV-3 ovarian 102% | IGROV1 ovarian 97.3% | OVCAR-3 ovarian 89.4% | HS 578T breast 93.1% | NCI/ADR-RES ovarian 89.2%

C/C(=C(/c1ccc(Cl)cc1)c1ccc(OCCN2CCCC2)cc1)c1ccc(Cl)cc1
inactive: RPMI-8226 leukemia 57.8% | OVCAR-8 ovarian 88.8% | OVCAR-5 ovarian 88.9% | OVCAR-4 ovarian 95.1% | SK-OV-3 ovarian 108% | IGROV1 ovarian 81.1% | OVCAR-3 ovarian 88.3% | HS 578T breast 90.9% | NCI/ADR-RES ovarian 90.4%
active: SR leukemia 4.02%

Cc1nc(-c2ccccc2)cc2c(O)c(C(=O)NN)[nH]c(=O)c12
active: IGROV1 ovarian 7.89%
inactive: SR leukemia 106% | RPMI-8226 leukemia 103% | OVCAR-8 ovarian 106% | OVCAR-5 ovarian 110% | OVCAR-4 ovarian 112% | SK-OV-3 ovarian 103% | OVCAR-3 ovarian 105% | HS 578T breast 109% | NCI/ADR-RES ovarian 118%

COc1cc(CNS(=O)(=O)c2ccc(C)cc2)ccc1OCc1cn(-c2ccc(F)cc2)nn1
inactive: SR leukemia 78.9% | RPMI-8226 leukemia 61.1% | OVCAR-8 ovarian 95.5% | OVCAR-5 ovarian 102% | OVCAR-4 ovarian 72.2% | SK-OV-3 ovarian 85.2% | IGROV1 ovarian 94.1% | OVCAR-3 ovarian 91.1% | HS 578T breast 97.8% | NCI/ADR-RES ovarian 85.8%

N=C(N)c1ccc(-c2ccc(-c3ccc(F)cc3)o2)o1
inactive: OVCAR-5 ovarian 58.4% | OVCAR-4 ovarian 62% | SK-OV-3 ovarian 28.1% | IGROV1 ovarian 44.9% | HS 578T breast 30.5% | NCI/ADR-RES ovarian 22.6%
active: SR leukemia -8.15% | RPMI-8226 leukemia -2.26% | OVCAR-8 ovarian 5% | OVCAR-3 ovarian 7.31%

O=C1c2cccc3cccc(c23)C(=O)N1N1C(=O)c2cccc3c(N4CCOCC4)ccc(c23)C1=O
inactive: SR leukemia 92.4% | RPMI-8226 leukemia 106% | OVCAR-8 ovarian 96.2% | OVCAR-5 ovarian 97.1% | OVCAR-4 ovarian 108% | SK-OV-3 ovarian 90% | IGROV1 ovarian 95.6% | OVCAR-3 ovarian 106% | HS 578T breast 90.3% | NCI/ADR-RES ovarian 92%

c1cnc2[nH]cc(-c3csc(-c4cn(CCCN5CCOCC5)c5ccccc45)n3)c2c1
active: SR leukemia 2.93%
inactive: RPMI-8226 leukemia 24.4% | OVCAR-8 ovarian 62.4% | OVCAR-5 ovarian 62.1% | OVCAR-4 ovarian 45.1% | SK-OV-3 ovarian 73.4% | IGROV1 ovarian 35.3% | OVCAR-3 ovarian 64.4% | HS 578T breast 28.5% | NCI/ADR-RES ovarian 60.1%

COc1ccc(/C=C2\COc3ccc(O)cc3C2=O)c(OC)c1OC
inactive: SR leukemia 16.5% | OVCAR-8 ovarian 67% | OVCAR-5 ovarian 95.8% | OVCAR-4 ovarian 79.3% | SK-OV-3 ovarian 112% | IGROV1 ovarian 91.3% | OVCAR-3 ovarian 57.2% | HS 578T breast 78% | NCI/ADR-RES ovarian 55.1%
active: RPMI-8226 leukemia 8.76%

O=C1c2cccc(NCCN=Cc3cc(O)ccc3O)c2C(=O)c2c(NCCN=Cc3cc(O)ccc3O)cccc21
inactive: SR leukemia 40.4% | SK-OV-3 ovarian 73.4% | NCI/ADR-RES ovarian 42.9%
active: RPMI-8226 leukemia -60.1% | OVCAR-8 ovarian 7.56% | OVCAR-5 ovarian -28.1% | OVCAR-4 ovarian -47% | IGROV1 ovarian -6.03% | OVCAR-3 ovarian -48.8% | HS 578T breast -37.6%

O=C(Nc1cccc([N+](=O)[O-])c1)c1cc2ccccc2cc1O
active: RPMI-8226 leukemia -55.3% | OVCAR-8 ovarian 9.47% | SK-OV-3 ovarian -82% | IGROV1 ovarian -2.54% | OVCAR-3 ovarian -9.94% | HS 578T breast 6.07% | NCI/ADR-RES ovarian -10.6%
inactive: SR leukemia 48.6% | OVCAR-5 ovarian 10.8% | OVCAR-4 ovarian 15.6%

N#CC1=C(N)Oc2c(sc3c(F)cccc23)C1c1ccc(F)cc1 (stereo not given)
active: NCI/ADR-RES ovarian 4.36%
inactive: SR leukemia 30.6% | RPMI-8226 leukemia 18.1% | OVCAR-8 ovarian 21.4% | OVCAR-5 ovarian 61.5% | OVCAR-4 ovarian 60.8% | SK-OV-3 ovarian 31.8% | IGROV1 ovarian 33.9% | OVCAR-3 ovarian 10.9% | HS 578T breast 24.6%

O=C1c2c(c3c4ccc(Br)cc4oc3c3[nH]c4ccccc4c23)C(=O)N1O
inactive: OVCAR-8 ovarian 47.6% | OVCAR-5 ovarian 95.9% | OVCAR-4 ovarian 66% | SK-OV-3 ovarian 79.1% | IGROV1 ovarian 25.3% | OVCAR-3 ovarian 21.3% | HS 578T breast 18% | NCI/ADR-RES ovarian 56.2%
active: SR leukemia 8.52% | RPMI-8226 leukemia 3.91%

CCCCCCC1(C)NCCO1 (stereo not given)
inactive: SR leukemia 94.5% | RPMI-8226 leukemia 101% | OVCAR-8 ovarian 96.6% | OVCAR-5 ovarian 110% | OVCAR-4 ovarian 96% | SK-OV-3 ovarian 100% | IGROV1 ovarian 79.8% | OVCAR-3 ovarian 114% | HS 578T breast 126% | NCI/ADR-RES ovarian 108%

CCCCOC(=O)OCc1cc(=O)c(O)co1
inactive: SR leukemia 104% | RPMI-8226 leukemia 106% | OVCAR-8 ovarian 102% | OVCAR-5 ovarian 102% | OVCAR-4 ovarian 104% | SK-OV-3 ovarian 105% | IGROV1 ovarian 110% | OVCAR-3 ovarian 114% | HS 578T breast 101% | NCI/ADR-RES ovarian 108%

Cc1ccc(Cl)cc1Nc1nc(C(F)(F)F)ccc1C(=O)N/N=C/c1cccnc1
active: SR leukemia -5.74% | OVCAR-4 ovarian 8.59% | SK-OV-3 ovarian -15.3% | IGROV1 ovarian 8.35%
inactive: RPMI-8226 leukemia 21% | OVCAR-8 ovarian 25.1% | OVCAR-5 ovarian 37.9% | OVCAR-3 ovarian 33.9% | HS 578T breast 39.9% | NCI/ADR-RES ovarian 13.9%

C=CCc1c2c(c(OC)c3ccoc13)C(=O)/C(=C/c1ccccc1OC)O2
inactive: SR leukemia 48% | RPMI-8226 leukemia 29.2% | OVCAR-8 ovarian 39.1% | OVCAR-5 ovarian 114% | OVCAR-4 ovarian 69.7% | SK-OV-3 ovarian 79.6% | IGROV1 ovarian 54.8% | OVCAR-3 ovarian 40.6% | HS 578T breast 58.1% | NCI/ADR-RES ovarian 35.2%
